# Test results published in ChEMBL document CHEMBL1201862, “PubChem BioAssay data set” (2004).
# The campaign covered roughly 400,000 compounds. About 2,100 (0.53%) were called active. Roughly 14% stayed inconclusive and do not appear here. How the calls were made is not given here. What follows is part of a selection rich in actives, with near analogues and random picks from the rest.
# Target: Ataxin-2 (Homo sapiens) (UniProt Q99700)
# Assay: qHTS for Inhibitors of ATXN expression.
# Assay type: functional
# Ataxin-2 (Homo sapiens), sequence (Q99700 whole entry): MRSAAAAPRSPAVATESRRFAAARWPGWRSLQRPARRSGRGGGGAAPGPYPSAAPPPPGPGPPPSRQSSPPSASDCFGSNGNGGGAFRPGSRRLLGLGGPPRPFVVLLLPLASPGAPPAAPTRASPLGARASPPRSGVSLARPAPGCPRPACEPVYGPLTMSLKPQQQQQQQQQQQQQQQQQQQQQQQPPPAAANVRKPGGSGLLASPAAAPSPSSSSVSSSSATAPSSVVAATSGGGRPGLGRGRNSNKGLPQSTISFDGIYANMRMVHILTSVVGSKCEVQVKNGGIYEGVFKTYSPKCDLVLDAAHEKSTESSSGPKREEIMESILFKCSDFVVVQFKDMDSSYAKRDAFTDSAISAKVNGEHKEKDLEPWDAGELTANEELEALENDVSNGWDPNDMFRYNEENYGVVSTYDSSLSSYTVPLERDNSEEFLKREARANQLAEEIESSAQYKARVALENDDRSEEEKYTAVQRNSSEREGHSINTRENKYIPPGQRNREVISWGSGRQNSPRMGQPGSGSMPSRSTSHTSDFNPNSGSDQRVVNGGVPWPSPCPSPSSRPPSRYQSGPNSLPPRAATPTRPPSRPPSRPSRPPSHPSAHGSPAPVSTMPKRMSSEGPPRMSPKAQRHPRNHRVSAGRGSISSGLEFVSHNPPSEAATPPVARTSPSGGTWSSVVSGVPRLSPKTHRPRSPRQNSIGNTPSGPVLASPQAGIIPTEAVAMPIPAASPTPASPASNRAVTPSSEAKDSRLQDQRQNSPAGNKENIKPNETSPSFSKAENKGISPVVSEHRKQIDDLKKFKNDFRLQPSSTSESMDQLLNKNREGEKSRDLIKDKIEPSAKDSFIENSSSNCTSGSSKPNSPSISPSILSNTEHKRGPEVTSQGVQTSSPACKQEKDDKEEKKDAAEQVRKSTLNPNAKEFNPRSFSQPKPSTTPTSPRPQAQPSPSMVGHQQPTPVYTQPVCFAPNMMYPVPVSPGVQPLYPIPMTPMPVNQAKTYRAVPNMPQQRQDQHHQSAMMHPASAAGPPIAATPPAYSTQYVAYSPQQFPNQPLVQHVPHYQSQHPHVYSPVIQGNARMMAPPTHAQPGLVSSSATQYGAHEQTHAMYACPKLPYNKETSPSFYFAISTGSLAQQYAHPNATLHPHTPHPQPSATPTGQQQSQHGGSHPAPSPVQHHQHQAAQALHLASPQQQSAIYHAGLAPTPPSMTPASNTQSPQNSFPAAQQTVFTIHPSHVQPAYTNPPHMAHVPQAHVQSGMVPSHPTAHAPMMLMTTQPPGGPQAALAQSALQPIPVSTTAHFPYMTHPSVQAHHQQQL
row,Structure (SMILES),Potency
1,CC1CN(Cc2cnc(Cl)s2)CC(C)O1 (stereo not given),inactive
2,CC1Nc2nc(N(C)C)nc(O)c2NC1C (stereo not given),inactive
3,O=C(NCC(O)c1ccc([N+](=O)[O-])cc1)C1CCCCC1 (stereo not given),inactive
4,Cc1cc(N2CCN(C)CC2)nc2ccc(NC(=O)Nc3ccccc3Br)cc12,39.8 µM (active)
5,CN1c2ccccc2Oc2nnc(Cl)cc21,inactive
6,CCCCN(C(=O)C1CCC(CNS(=O)(=O)c2cccc3nsnc23)CC1)c1ccccc1 (stereo not given),39.8 µM (active)
7,Cc1cc(NC(=O)CSc2nc(=O)cc(N)n2-c2ccc(C)c(C)c2)no1,inactive
8,C/C(=N\NC(=S)Nc1cccc(C)c1)c1cc2ccccc2o1,inactive
9,COc1ccc(/C=N/NC(=O)c2ccncc2)cc1CN1CCOCC1,inactive
10,C/C(Cl)=C\Cn1c(O)c(/N=N/C(=N)S)c2ccccc21,29.9 µM (active)
11,Nn1c(Cc2ccccc2)nc2ccccc2c1=O,inactive
12,COc1cccc(/C=C2\SC(=S)N(CCCC(=O)N3CCCCC3CCO)C2=O)c1 (stereo not given),39.8 µM (active)
13,COc1ccc(C(=O)c2sc3nc4c(c(C(F)(F)F)c3c2N)CN(C(C)=O)CC4)cc1OC,inactive
14,CCCCNC(=O)C1(NC(=O)Nc2ccccc2)CCCCC1,inactive
15,CC(=O)NS(=O)(=O)c1ccc(N2C(=O)CC(Sc3nccc(C)n3)C2=O)cc1 (stereo not given),inactive
16,COc1ccc(-n2nc(C#N)c(Cl)cc2=O)cc1,39.8 µM (active)
17,Clc1ccccc1C1=CC(c2ccco2)n2ncnc2N1 (stereo not given),inactive
18,Nc1nc(N)c2ncc(C(=O)CCc3ccccc3)nc2n1,inactive
19,CN(C)S(=O)(=O)c1cccc(NC(=S)N/N=C/C2CC=CCC2)c1 (stereo not given),inactive
20,Cc1ccc2nc3c(cc(C(=O)NC4CCCC4)c(=N)n3C(C)C)c(=O)n2c1,inactive
21,O=c1c2cc(F)ccc2sn1-c1ccc(F)cc1,35.5 µM (active)
22,CC1Cc2ccccc2N1CC(=O)NC(=O)NC1CCCC1 (stereo not given),inactive
23,COc1ccc(NC(=O)CSc2nc3ccc(Nc4nc(N5CCOCC5)nc(N5CCOCC5)n4)cc3s2)cc1,15.8 µM (active)

row,Structure (SMILES),Potency
1,Cc1nc2nc(C)n(CCN3CCOCC3)c(=O)c2c(-c2cccc([N+](=O)[O-])c2)c1C(=O)CCCCCCCCCCN1CCC(c2ccccc2)(c2ccccc2)CC1,13.4 µM (active)
2,COc1ccc(/C=C2/CCCC(CN(C)C)C2=O)cc1 (stereo not given),13.4 µM (active)
3,Cc1cc(C(=O)NCCN2CCOCC2)c2ccccc2n1,inactive
4,Nc1c(C(=O)NCCN2CCOCC2)c2nc3ccccc3nc2n1CCc1ccccc1,inactive
5,Cc1ccc(S(=O)(=O)N[C@@H](Cc2ccccc2)C(=O)N2CCC[C@@H]2C(=O)O)cc1,inactive
6,C=C1C(=O)[C@]23C[C@H]1CC[C@H]2[C@]1(C)[C@@H](OC(C)=O)CC[C@@](C)(C(=O)O)[C@H]1C[C@@H]3O,11.2 µM (active)
7,CCCn1nc(NC(C)=O)c2cc3cccc(C)c3nc21,inactive
8,COC(=O)c1ccc(C)c(NC(=O)CSc2nc3nc(O)cc(O)c3s2)c1,inactive
9,CC[n+]1c(/C=C/c2ccc(OC(C)=O)c(OC)c2)ccc2ccccc21,22.4 µM (active)
10,CCC(CO)Oc1cc(NCc2ccccc2C(F)(F)F)c2ncn(C(C)C)c2c1 (stereo not given),25.1 µM (active)
11,COc1ccc(C2c3c(ncn(CCN4CCOCC4)c3=N)Oc3ccc4ccccc4c32)cc1OC (stereo not given),14.1 µM (active)
12,c1ccc(-c2nc(N3CCCC3)nc3ccccc23)cc1,inactive
13,CCN=c1ccc(Br)cc(C(=O)/C=C/c2ccc(Cl)cc2)c1O,31.6 µM (active)
14,Clc1ccc(N2N=C(c3cccs3)CC2c2ccco2)cc1 (stereo not given),inactive
15,COc1ccc(OCC(=O)Nc2nccs2)cc1,inactive
16,COc1cccc(CNC(=O)c2cc(S(=O)(=O)N3CCCC3)cn2C)c1,inactive
17,CN(C)CCN/C=C1/C(=O)N(Cc2ccccc2)C(=O)c2ccccc21,inactive
18,COc1ccc(NC(=O)C2=CN3CCS(=O)(=O)N=C3C=C2)c(OC)c1,inactive
19,Cc1cccc(NC(=S)N/N=C/c2ccc([N+](=O)[O-])s2)c1,31.6 µM (active)
20,CCOc1ccc(NC(=O)Cc2cccc3ccccc23)c([N+](=O)[O-])c1,inactive
21,COc1ccc2c3c(cccc13)C(=O)CC2,inactive
22,CCCCCCNC(=O)OC12CN(C(=O)OC(C)C)N(C(=O)OC(C)C)CC1(O)CN(S(=O)(=O)c1ccc(C)cc1)C2 (stereo not given),25.1 µM (active)
23,CCc1c(C)c2cc(Cl)c(O)c(CN3CCCC3)c2oc1=O,inactive

row,Structure (SMILES),Potency
1,Cc1ccn2c(Nc3ccc(C(C)C)cc3)c(-c3cccnc3)nc2c1,39.8 µM (active)
2,Cc1ccc(C(=O)Nc2cccc(-c3nc(CNC(=O)c4ccc5ccccc5n4)c(C)o3)c2)s1,inactive
3,COC(=O)c1ccc(COc2cccn3c(N(C)C(=O)CCC4CCCC4)c(C)nc23)cc1,35.5 µM (active)
4,COc1ccc(-c2c(C)c3ccc(O)c(CN4CCOCC4)c3oc2=O)cc1,inactive
5,COc1ccc(-c2cc3c(=O)n(CC(=O)NCc4ccc(Cl)cc4)ncn3n2)cc1,inactive
6,CCCCCNCC(=O)Nc1cccc(C(=O)Nc2cccc(C(F)(F)F)c2)c1,26.7 µM (active)
7,COc1ccc(-c2nc3ccccc3c(=O)n2CCOc2c(C)cccc2C)cc1,inactive
8,COCCNc1nc(NCc2ccc(C(C)C)cc2)c2sccc2n1,35.5 µM (active)
9,C[C@H]1CN([C@@H](C)CO)C(=O)Cc2cc(NC(=O)CCC(F)(F)F)ccc2O[C@H]1CN(C)Cc1ccc(-c2ccccc2)cc1,35.5 µM (active)
10,COc1ccc(C(=O)NCCNc2nc3c(C)cccc3cc2C#N)cc1,inactive
11,COc1cccc(-c2sc3ccccc3c2-c2ccc(OCCN(C)C)cc2)c1,28.2 µM (active)
12,O=S(=O)(c1ccccc1)N1CCCN(S(=O)(=O)c2ccccc2)CC1,inactive
13,CCOC(=O)COc1ccccc1/C=C\[N+](=O)[O-],6.31 µM (active)
14,COc1ccccc1C(=O)Nc1cccc(N2CCC(NCc3cnn(-c4ccccc4)n3)CC2)c1,28.2 µM (active)
15,Cn1c(=O)c2nc(NCc3ccccc3)cnc2n(C)c1=O,inactive
16,CCOC(=O)c1cc2c(=O)n3ccccc3nc2n(Cc2ccco2)/c1=N/C(=O)c1ccc(OC)cc1OC,inactive
17,Nc1cc2sc(-c3ccc(C(=O)O)cc3)nc2cc1Cl,inactive
18,COc1cccc(C(=O)COC(=O)CCC(=O)c2ccccc2)c1,inactive
19,CCNC(=S)N/N=C/c1sc(N2CCCCC2)nc1-c1cccs1,inactive
20,CCOC(=O)c1c(-c2ccc(Cl)cc2)csc1NC(=O)CNCc1ccco1,inactive
21,Cc1ccc(Cn2c(=N)c(C(=O)NCC3CCCO3)cc3c(=O)n4cccc(C)c4nc32)cc1 (stereo not given),inactive
22,CN1C(=O)c2cccc3c(Br)ccc(c23)C1=O,inactive
23,CCN(CCCNC(=O)c1cc2cc3ccc(OC)cc3nc2s1)c1cccc(C)c1,39.8 µM (active)

row,Structure (SMILES),Potency
1,CN1C2CCC1/C(=C/c1cccn1C)C(=O)/C2=C\c1cccn1C,inactive
2,NC(=O)c1ccc(NC(=O)COC(=O)c2c3c(nc4ccccc24)/C(=C\c2ccc4c(c2)OCO4)CCC3)cc1,inactive
3,COc1ccc(/C=C(\C#N)c2nc3cc(C)ccc3[nH]2)cc1Oc1ccc(C(F)(F)F)cc1[N+](=O)[O-],44.7 µM (active)
4,CCN(CC)C(=O)C1=C(C)N(Cc2ccc(C(C)(C)C)cc2)C(=O)C(CC(=O)NC(c2ccccc2)c2ccccc2)C1 (stereo not given),28.2 µM (active)
5,CNCCCOc1ccc(C)cc1OC,inactive
6,CCc1nnc(NS(=O)(=O)c2ccc(NC(=O)c3cccc(Cl)c3)cc2)s1,inactive
7,CCCCn1/c(=N\C(=O)c2ccco2)c(C(=O)OCC)cc2c(=O)n3cccc(C)c3nc21,inactive
8,Cc1ccc(Cn2c(C(=O)O)c(CNCc3ccc(OC(C)C)cc3)c3ccc(C)cc32)cc1,35.5 µM (active)
9,O=C1OCCN1C(=O)[C@H]1[C@H](c2ccc(F)cc2)C(c2cccc(Cl)c2)=NN1c1ccccc1,inactive
10,CC1CCc2nc(/C(C#N)=C/c3cccnc3)sc2C1 (stereo not given),inactive
11,O=C(Nc1cc(Cl)ccc1N1CCOCC1)c1cc2ccccc2o1,inactive
12,Cc1cccc(C)c1Nc1c(-c2ccc(N3CCOCC3)cc2)nc2cnccn12,inactive
13,CCCCc1c(-c2ccccc2F)ncn1CCc1ccccc1OC,31.6 µM (active)
14,CCOc1ccc(NC(=O)C2CCCN(c3nn4c(=O)cc(C)nc4s3)C2)cc1 (stereo not given),inactive
15,O=C(O)c1ccc(CNCc2ccccc2F)cc1,inactive
16,CC(C)(C)C(=O)Nc1nc2c(s1)CN(Cc1ccccc1)CC2,inactive
17,CCc1cccc(C)c1NC(=O)CNCc1ccccc1,inactive
18,OC1(c2ccc(F)cc2)CCN(Cc2cccnc2)CC1,inactive
19,O=C(CCl)Nc1cccc(S(=O)(=O)NC2=NCCC2)c1,12.6 µM (active)
20,COc1cc2c(cc1OC)C(c1ccc(-c3ccccc3Cl)o1)=NCC2,39.8 µM (active)
21,Cc1ccc(-n2nc3c(N4CCCC(C(=O)NCCc5ccccc5)C4)nnc(C)c3c2C)cc1 (stereo not given),20 µM (active)
